Results filed as inconclusive are left out. Unless noted, the call rests on the fitted dose curve; in most records, active means well fitted curve in either direction with a large enough effect (not every such curve was filed as active); inconclusive means small, poorly fitted or top-dose-only effect, or another doubt; inactive means flat fitted curve, though single readings scatter.
What was measured:
[1] = AP1 Signaling Pathway (AID 357); details: ME-180 AP-1-bla reporter, EGF-induced, beta-lactamase ratio, 5 h; at 17.2 µM (top of the series) unless noted;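 further: ME-180 reporter cells stimulated with EGF at its EC50 level; on the % scale 0 is the no-effect control and ±100 the full control effect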
In short: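 Modulation of EGF-driven AP-1 transcription was assessed with a beta-lactamase reporter in ME-180 cells. Compound and EC50 EGF were co-incubated 5 hours at 37 °C before 2.5-hour CCF4 loading at room temperature and dual-emission reading.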

[2] = NFAT Signaling Pathway (AID 444); details: Jurkat NFAT-bla M1, carbachol, beta-lactamase ratio, 5 h; at 17.2 µM (top of the series) unless noted;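 further: carbachol stimulus at about its EC50 of 1 µM final; on the % scale 0 is the no-effect control and ±100 the full control effect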
In short: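 Read-out: CCF4 FRET ratio (460 nm/530 nm) after 1 h RT dye loading, used for %activity and AC50 from titration series. Cells: Jurkat NFAT-β-lactamase/M1 line, treated with compound plus 1 uM carbachol for 5 h, 37 °C.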

[3] = Stat Signaling Pathway (AID 446); details: ME-180 (cervical carcinoma) SIE beta-lactamase reporter, IL-6 stimulated, 5 h; at 17.2 µM (top of the series) unless noted;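 further: ME-180 cervical cancer cells given 40 pM IL-6 alongside compound; SIE-controlled beta-lactamase reporter measured as 460/530 nm FRET emission ratio; on the % scale 0 is the no-effect control and ±100 the full control effect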
In short: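 Normalization used AC90 stimulation (300 pM IL-6) and AC90 inhibition (125 nM pan-JAK inhibitor at 40 pM IL-6). The underlying signal is SIE-driven beta-lactamase in ME-180 cells after 5 h IL-6 exposure with compound.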

[4] = target: Glucocorticoid receptor (Homo sapiens) (UniProt P04150); assay: GR-GFP Redistribution (AID 450;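 active means compounds whose dose series gives a full or clear partial fitted curve of increased nuclear translocation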; further: potency means the concentration at half of the fitted maximal effect)
Sequence of Glucocorticoid receptor (Homo sapiens) (P04150 whole entry, looked up): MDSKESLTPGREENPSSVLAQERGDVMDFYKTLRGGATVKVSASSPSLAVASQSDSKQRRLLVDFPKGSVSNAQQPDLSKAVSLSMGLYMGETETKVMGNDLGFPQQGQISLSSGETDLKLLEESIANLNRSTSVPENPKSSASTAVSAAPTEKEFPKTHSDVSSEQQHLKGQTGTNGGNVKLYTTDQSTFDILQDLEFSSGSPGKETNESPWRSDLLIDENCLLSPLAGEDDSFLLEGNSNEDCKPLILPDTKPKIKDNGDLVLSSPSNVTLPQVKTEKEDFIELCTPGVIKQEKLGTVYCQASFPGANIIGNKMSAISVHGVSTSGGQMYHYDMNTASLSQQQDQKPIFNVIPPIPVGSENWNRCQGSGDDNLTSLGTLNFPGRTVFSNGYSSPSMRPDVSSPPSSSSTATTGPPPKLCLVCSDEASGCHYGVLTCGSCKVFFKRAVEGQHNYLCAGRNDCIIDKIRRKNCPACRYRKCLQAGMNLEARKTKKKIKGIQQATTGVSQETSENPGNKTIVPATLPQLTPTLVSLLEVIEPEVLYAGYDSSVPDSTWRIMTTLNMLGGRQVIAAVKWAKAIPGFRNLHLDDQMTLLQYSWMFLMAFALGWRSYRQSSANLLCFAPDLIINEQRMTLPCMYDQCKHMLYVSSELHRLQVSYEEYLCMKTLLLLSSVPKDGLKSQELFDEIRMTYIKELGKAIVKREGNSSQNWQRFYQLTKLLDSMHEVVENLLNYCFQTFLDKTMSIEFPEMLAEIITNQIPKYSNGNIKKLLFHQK

CCCCn1c(=O)n(C)c(=O)c2c3c(sc21)COC(C)(C)C3
inactive: activity change, negative = inhibition [1] -4.87% | activity change, negative = inhibition [2] 5.64% | activity, negative = inhibition [3] -7.31% | Potency [4] > 20.6 µM

Nc1nc2n(n1)C(c1ccc(F)cc1)CC(c1ccc(F)cc1)N2 (stereo not given)
inactive: activity change, negative = inhibition [1] -1.23% | activity change, negative = inhibition [2] 10.7% | activity, negative = inhibition [3] 5.35% | Potency [4] > 20.6 µM

O=C(NCCCNCc1ccccc1)/C(=N\O)c1ccccc1
inactive: activity change, negative = inhibition [1] -2.86% | activity change, negative = inhibition [2] -1.67% | activity, negative = inhibition [3] 4.93% | Potency [4] > 20.6 µM

CCC(=O)Nc1cc(-c2nn(C)c(=O)c3ccccc23)ccc1N1CCCCC1
inactive: activity change, negative = inhibition [1] -16.8% | activity change, negative = inhibition [2] -13.8% | activity, negative = inhibition [3] -6.35% | Potency [4] > 20.6 µM

COC(=O)C1=C(C)N=C2SC(C)C(=O)N2C1c1cccc(F)c1 (stereo not given)
inactive: activity change, negative = inhibition [1] -23.7% | activity change, negative = inhibition [2] -3.19% | activity, negative = inhibition [3] -1.23% | Potency [4] > 20.6 µM

CC1(C)CC(=O)C(C=NCCN2CCN(C(=O)C34CC5CC(CC(C5)C3)C4)CC2)=C(O)C1
inactive: activity change, negative = inhibition [1] -9.89% | activity change, negative = inhibition [2] 9.88% | activity, negative = inhibition [3] 7.24% | Potency [4] > 20.6 µM

COc1ccc2c(c1)nc(N)n2Cc1ccccc1
inactive: activity change, negative = inhibition [1] -1.6% | activity change, negative = inhibition [2] -9.42% | activity, negative = inhibition [3] -3.55% | Potency [4] > 20.6 µM

CCCC(=O)Nc1sc2c(c1C#N)CCCC2
inactive: activity change, negative = inhibition [1] -16.2% | activity change, negative = inhibition [2] -0.791% | activity, negative = inhibition [3] 8.33% | Potency [4] > 20.6 µM

COc1ccc(Nc2nnc(C)c3ccccc23)cc1C(N)=O
inactive: activity change, negative = inhibition [1] -4.55% | activity change, negative = inhibition [2] 10.7% | activity, negative = inhibition [3] -9.16% | Potency [4] > 20.6 µM

CC1(C)Cc2c(C#N)c(N3CCN(C(=O)c4ccccc4)CC3)nc(-c3ccco3)c2CS1
inactive: activity change, negative = inhibition [1] -7.63% | activity change, negative = inhibition [2] -24.6% | activity, negative = inhibition [3] 9.81% | Potency [4] > 20.6 µM

CC1(C)Cc2c(sc3nc4n(c(=N)c23)CCC4)CO1
inactive: activity change, negative = inhibition [1] -5.14% | activity change, negative = inhibition [2] -4.64% | activity, negative = inhibition [3] 4.33% | Potency [4] > 20.6 µM

CC1CCN(c2ncnc3c2cnn3Cc2ccc(Cl)cc2)CC1
inactive: activity change, negative = inhibition [1] -26% | activity change, negative = inhibition [2] -2.2% | activity, negative = inhibition [3] -11.4% | Potency [4] > 20.6 µM

CC(=O)Nc1n[nH]c(S(=O)(=O)Cc2ccc(Cl)cc2Cl)n1
inactive: activity change, negative = inhibition [1] -2.5% | activity change, negative = inhibition [2] 4.1% | activity, negative = inhibition [3] 3.27% | Potency [4] > 20.6 µM

COc1ccc(/C(O)=C2/C(=O)C(=O)N(CCCN(C)C)C2c2ccco2)cc1Cl (stereo not given)
inactive: activity change, negative = inhibition [1] 9.29% | activity change, negative = inhibition [2] -5.99% | activity, negative = inhibition [3] 4.09% | Potency [4] > 20.6 µM

COc1ccc(N/C(=N\c2nc(C)cc(C)n2)NC(=O)C(C)C)cc1OC
inactive: activity change, negative = inhibition [1] -12.4% | activity change, negative = inhibition [2] 21.2% | activity, negative = inhibition [3] -1.06% | Potency [4] > 20.6 µM

CC1(C)CC(NC(=O)C23CCC(C)(/C(=N/O)C2)C3(C)C)CC(C)(C)N1 (stereo not given)
inactive: activity change, negative = inhibition [1] 1.22% | activity change, negative = inhibition [2] 10.5% | activity, negative = inhibition [3] 0.446% | Potency [4] > 20.6 µM

COCCNc1oc(-c2ccc(Cl)cc2)nc1C#N
inactive: activity change, negative = inhibition [1] -8.7% | activity change, negative = inhibition [2] -6.46% | activity, negative = inhibition [3] -5.03% | Potency [4] > 20.6 µM

COC(=O)c1ccc(CSc2nc(N3CCOCC3)c3c(c2C#N)CC(C)(C)OC3)o1
inactive: activity change, negative = inhibition [1] -9.04% | activity change, negative = inhibition [2] -8.92% | activity, negative = inhibition [3] 20% | Potency [4] > 20.6 µM

CCOC(=O)COn1c(=O)c(-c2ccc(OC)c(OC)c2)[n+]([O-])c2ccccc21
inactive: activity change, negative = inhibition [1] -0.29% | activity change, negative = inhibition [2] -6.08% | activity, negative = inhibition [3] 4.19% | Potency [4] > 20.6 µM

Cc1ccc(CC2CC(=O)N(c3ccc4c(c3)OCCO4)C2=O)cc1 (stereo not given)
inactive: activity change, negative = inhibition [1] -5.59% | activity change, negative = inhibition [2] 4.5% | activity, negative = inhibition [3] 0.576% | Potency [4] > 20.6 µM

CCNc1sc(C(=O)c2cccs2)c(N)c1C#N
inactive: activity change, negative = inhibition [1] -8.55% | activity change, negative = inhibition [2] 20.9% | activity, negative = inhibition [3] -7.29% | Potency [4] > 20.6 µM

CCOC(=O)C(C)c1nc2ccccc2[nH]c1=O (stereo not given)
inactive: activity change, negative = inhibition [1] 3.01% | activity change, negative = inhibition [2] -0.784% | activity, negative = inhibition [3] 4.12% | Potency [4] > 20.6 µM

O=C1NCC(COCC2CC=CCC2)O1 (stereo not given)
inactive: activity change, negative = inhibition [1] 9.6% | activity change, negative = inhibition [2] 15% | activity, negative = inhibition [3] 2.08% | Potency [4] > 20.6 µM

Cc1c(C=NCCOCc2ccccc2)cnn1C
inactive: activity change, negative = inhibition [1] -2.81% | activity change, negative = inhibition [2] -4.41% | activity, negative = inhibition [3] 12.4% | Potency [4] > 20.6 µM

COc1ccc(-c2onc(C)c2-c2ccccc2)c(O)c1
inactive: activity change, negative = inhibition [1] -16.7% | activity change, negative = inhibition [2] 9.81% | activity, negative = inhibition [3] -25.2% | Potency [4] > 20.6 µM

From PubChem BioAssay (NCATS)
